For ten compounds, z-score and composite z-score results are on record in PubChem BioAssay.

Molecules are shown by their SMILES. The source made the active and inactive calls. Unless noted, the rule behind the calls is not given here.

Assay [1] is described as follows: HepG2 liver cancer cell viability effects, profiling panel, resazurin fluorescence, 24 h, PK04 Diversity Set (AID 1172). The conditions noted are these: higher = more signal.
A short description of assay [2]: basal S. cerevisiae growth modulation, no modifier, primary screen, OD600, strain BY4716, 24 h, basal condition (AID 1173). The conditions noted are these: OD600, 24 h, higher = more signal, called active from +8 up or from −8 down.
Assay [3] in a line: MM1S myeloma cell viability, profiling panel, resazurin fluorescence, basal, 24 h, PK04 Diversity Set (AID 1174). Particulars: higher = more signal, called active from +8 up or from −8 down. On the technique in general: Resazurin is reduced to fluorescent resorufin, in cell work by metabolically active cells.
Assay [4] has as its target Dihydroorotate dehydrogenase (quinone), mitochondrial (Plasmodium falciparum (isolate 3D7)) (UniProt Q08210). Briefly: PfDHODH enzyme inhibitors, primary screen, biochemical, C-terminal His tag, absorbance 600 nm (AID 1175).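 Note: recombinant parasite enzyme with a five histidine tag at its C terminus.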 Particulars: DCIP absorbance 600 nm, higher = more signal, called active from +8 up or from −8 down.
The nature of assay [5]: P. aeruginosa biofilm formation inhibitors, primary screen, strain PAO1, LB-PBS medium, absorbance 600 nm (AID 1176). Particulars: P. aeruginosa PAO1 growth/biofilm, A600, 12 h; higher = more signal.
Assay [6] can be described thus: S. cerevisiae RM11-1a growth modifiers, primary screen, strain RM11-1a, OD600, basal, 24 h (AID 1177).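 Note: cultures grown under basal conditions with no added stressor.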 The conditions noted are these: OD600, 24 h, higher = more signal, called active from +8 up or from −8 down.
Assay [7] in a line: E. coli acrAB mutant growth effects, primary screen, E. coli filamentation inducers, strain DRC39, OD650, 24 h (AID 1178).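 Note: growth measured as culture turbidity by optical density at 650 nm.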 The conditions noted are these: higher = more signal, called active from +8 up or from −8 down.
Assay [8] is described as follows: E. coli acrAB mutant growth effects, primary screen, E. coli filamentation inducers, strain DRC39, OD650, 48 h (AID 1179).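 Note: screen aims at cell division blockers that make cells filament.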 The conditions noted are these: E. coli DRC39 delta-acrAB growth, higher = more signal, called active from +8 up or from −8 down.
Assay [9] in a line: RPMI8226 myeloma cell viability, profiling panel, resazurin fluorescence, basal, 24 h, PK04 Diversity Set (AID 1180).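 Note: RPMI8826 multiple myeloma cell line at 5000 cells per well.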 The conditions noted are these: higher = more signal.
Assay [10] has as its target E3 ubiquitin-protein ligase XIAP (Homo sapiens) (UniProt P98170). The assay is described as follows: XIAP binders, primary screen, biophysical, small-molecule microarray, fluorescence 635 nm (AID 1181).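 Note: score merges 667 nm emission and signal to noise over triplicate slides.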 The conditions noted are these: small-molecule microarray binding, higher = more signal.
Assay [11] has as its system XIP peptide (Xip251-270) binding. The assay is described as follows: small-molecule binders of XIP peptide, primary screen, biochemical, small-molecule microarray, fluorescence 635/667 nm, 0.1 µg/mL protein (AID 1182). The conditions noted are these: fluorescent protein binding, 635 nm, higher = more signal, called active from +8 up or from −8 down.
Another assay concerns XIP peptide (Xip251-270). Briefly: small-molecule binders of XIP peptide, primary screen, biochemical, small-molecule microarray, fluorescence 635/667 nm, 0.5 µg/mL protein (AID 1183). Particulars: small-molecule microarray binding, fluorescence 635 nm; higher = more signal.
Assay [12] in a line: Plasmodium falciparum growth inhibition, primary screen, strain 3D7, DAPI fluorescence, 100 nL (AID 1184).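 Note: parasites grown inside human red blood cells in medium with human serum.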 Particulars: P. falciparum 3D7 growth, 3 d, higher = more signal.
Assay [13] deals with Homeobox protein Hox-A13 (Mus musculus) (UniProt Q62424). The assay is described as follows: inhibitors of HoxA13-DNA binding, primary screen, biochemical, fluorescence polarization, labeled oligonucleotide (AID 1185). Particulars: 15 min, higher = more signal, called active from +8 up or from −8 down.
Assay [14] is described as follows: inhibitors of hydroxyurea-induced Chk1 phosphorylation, primary screen, imaging, HeLa, phospho-Chk1 antibody, percent positive cells (AID 1186). The conditions noted are these: hydroxyurea-induced phospho-Chk1 immunofluorescence imaging, higher = more signal.
The nature of assay [15]: inhibitors of hydroxyurea-induced Chk1 phosphorylation, primary screen, imaging, HeLa, phospho-Chk1 nuclear intensity (AID 1187). Particulars: hydroxyurea-induced phospho-Chk1 immunofluorescence imaging, higher = more signal.

Dihydroorotate dehydrogenase (quinone), mitochondrial (Plasmodium falciparum (isolate 3D7)), sequence (Q08210 whole entry, looked up): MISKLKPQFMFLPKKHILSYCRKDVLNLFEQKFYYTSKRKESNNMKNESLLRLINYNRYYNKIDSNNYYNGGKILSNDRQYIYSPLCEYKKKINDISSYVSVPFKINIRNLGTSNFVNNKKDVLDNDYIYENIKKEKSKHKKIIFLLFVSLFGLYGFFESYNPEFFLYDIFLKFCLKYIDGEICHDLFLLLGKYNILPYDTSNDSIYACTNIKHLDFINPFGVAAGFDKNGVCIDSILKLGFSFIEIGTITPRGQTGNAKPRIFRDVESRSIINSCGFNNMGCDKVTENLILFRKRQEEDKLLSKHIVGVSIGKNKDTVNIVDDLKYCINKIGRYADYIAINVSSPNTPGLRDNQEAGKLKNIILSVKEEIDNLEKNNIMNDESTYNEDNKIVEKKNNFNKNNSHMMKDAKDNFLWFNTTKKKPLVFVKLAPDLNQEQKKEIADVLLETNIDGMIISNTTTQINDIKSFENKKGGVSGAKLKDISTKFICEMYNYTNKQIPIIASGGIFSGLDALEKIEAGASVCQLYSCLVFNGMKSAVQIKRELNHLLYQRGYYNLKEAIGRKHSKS
E3 ubiquitin-protein ligase XIAP (Homo sapiens), sequence (P98170 whole entry, looked up): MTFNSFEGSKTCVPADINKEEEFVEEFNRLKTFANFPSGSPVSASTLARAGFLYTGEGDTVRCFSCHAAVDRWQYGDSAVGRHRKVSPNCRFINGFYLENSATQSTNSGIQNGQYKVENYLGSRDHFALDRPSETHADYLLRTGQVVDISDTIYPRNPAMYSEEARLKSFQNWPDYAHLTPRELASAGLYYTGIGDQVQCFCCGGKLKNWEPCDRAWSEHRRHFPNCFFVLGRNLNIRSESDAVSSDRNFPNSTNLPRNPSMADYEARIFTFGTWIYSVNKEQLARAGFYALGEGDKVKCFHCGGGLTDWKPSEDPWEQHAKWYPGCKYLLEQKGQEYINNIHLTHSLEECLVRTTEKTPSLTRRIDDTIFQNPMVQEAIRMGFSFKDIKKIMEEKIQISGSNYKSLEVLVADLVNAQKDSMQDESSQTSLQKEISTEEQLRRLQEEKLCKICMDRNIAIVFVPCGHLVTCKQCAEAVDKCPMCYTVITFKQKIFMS
Homeobox protein Hox-A13 (Mus musculus), sequence (Q62424 whole entry, looked up): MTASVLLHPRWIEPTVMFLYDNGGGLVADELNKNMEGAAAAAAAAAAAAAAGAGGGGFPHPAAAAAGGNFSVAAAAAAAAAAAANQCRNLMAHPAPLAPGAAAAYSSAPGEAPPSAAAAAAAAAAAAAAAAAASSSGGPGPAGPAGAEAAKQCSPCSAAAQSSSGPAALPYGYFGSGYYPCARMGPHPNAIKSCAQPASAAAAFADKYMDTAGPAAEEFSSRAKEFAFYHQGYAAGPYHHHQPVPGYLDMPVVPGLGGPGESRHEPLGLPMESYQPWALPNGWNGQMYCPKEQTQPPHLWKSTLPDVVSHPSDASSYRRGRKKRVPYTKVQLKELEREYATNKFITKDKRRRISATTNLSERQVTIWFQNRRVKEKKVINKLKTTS

`O=C1O[C@@H](c2ccccc2)[C@@H](c2ccccc2)N2[C@@H](c3ccc(O)cc3)[C@]3(C(=O)Nc4ccc(C#CC5(O)CCCCCC5)cc43)[C@@H](C(=O)N3CCN(c4ncccn4)CC3)[C@H]12`: the z-score was 1.63 in assay [1]; -0.271 (inactive) in assay [2]; 0.0176 (inactive) in assay [3]; -0.641 (inactive) in assay [5]; 0.642 (inactive) in [6]; 0.614 (inactive) in assay [7]. Moreover, the z-score was 0.11 (inactive) in [8]; 1.1 in assay [9]; -2.02 in [12]; -1.72 (inactive) in assay [13]; -0.206 (inactive) in assay [14]; -0.624 (inactive) in [15]. For the same compound, the composite z-score in assay [4] was -1.08 (inactive); in assay [10], -0.127; in assay [11], 0.328 (inactive); with XIP peptide (Xip251-270), 0.559.
On to `COC(=O)[C@@]1(Cc2ccccc2)[C@H]2c3cc(C(=O)N4CCCC4)n(Cc4ccc(OC(F)(F)F)cc4)c3C[C@H]2CN1C(=O)c1ccccc1`, for which the z-score in assay [1] is -1.22; in [2] it was 1.61 (inactive); in assay [3], -2.46 (inactive); in [5], 0.632 (inactive); in assay [6], 1.85 (inactive); in [7], -1.22 (inactive). The z-score in assay [8] was -0.439 (inactive); in assay [9] it was -2.62; in assay [12], -1.4; in assay [13], -3.01 (inactive); in assay [14] it was 0.182 (inactive); in assay [15], -0.781 (inactive). Besides, the composite z-score is 0.868 (inactive) in [4], 0.131 in assay [10], 0.511 (inactive) in [11] and 0.408 in the assay with XIP peptide (Xip251-270).
For the compound `CCCCC=C[C@@H](NC(=O)CCc1ccccc1)c1ccccc1`, the z-score in [1] is -1.61; in [2], 0.927 (inactive); in [3], -2.09 (inactive); in assay [5] it was 1.16 (inactive); in assay [6] it was 0.929 (inactive); in assay [7], -0.0955 (inactive). Further, the z-score was -0.169 (inactive) in assay [8]; -3.6 in assay [9]; -0.425 in assay [12]; -0.0682 (inactive) in assay [13]; -0.522 (inactive) in [14]; -0.805 (inactive) in assay [15]. In addition, the composite z-score in assay [4] was -0.739 (inactive); in [10], -0.154; in assay [11], 0.286 (inactive); in the assay with XIP peptide (Xip251-270), 0.518.
Regarding `COC(=O)c1c(CC[C@@H](CO)NC(=O)N[C@@H](C)Cn2cc(C3(O)CCCC3)nn2)oc(C(C)=O)c1C(=O)OC`, the z-score in assay [1] was -1.1; in [2] it was -0.724 (inactive); in [3], -0.345 (inactive); in assay [5] it was 0.0793 (inactive); in [6], -0.429 (inactive); in assay [7] it was -0.0257 (inactive). In addition, the z-score in assay [8] is -0.687 (inactive); in [9], -0.88; in assay [12] it was -2.04; in assay [13], -1.93 (inactive); in [14], 1.1 (inactive); in assay [15] it was 0.929 (inactive). The composite z-score in assay [4] was -3.31 (inactive); in assay [10], -0.184; in [11], -0.0616 (inactive); with XIP peptide (Xip251-270) it was 0.407.
Consider `CCCCC(CC)C(O)C1C=CC2C(=O)NC(=O)C2N1Nc1ccccn1` (stereo not given), for which the z-score in assay [1] is -1.39; in assay [2], 0.332 (inactive); in assay [3] it was -1.51 (inactive); in [5], 1.2 (inactive); in assay [6], 0.852 (inactive); in assay [7] it was -0.486 (inactive). Besides, the z-score in assay [8] is -0.112 (inactive); in assay [9] it was -0.675; in assay [12], 0.133; in assay [13], -3.87 (inactive); in [14] it was 0.0438 (inactive); in [15], -0.119 (inactive). In addition, the composite z-score in assay [4] was 0.56 (inactive); in assay [10] it was 0.24; in assay [11], 0.327 (inactive); in the assay on XIP peptide (Xip251-270) it was 0.781.
For the compound `C[N+](C)(C)CCCCCCNC(=O)[C@@H]1C[C@@H]2C(=O)NCC(=O)N2[C@@H]1c1cccc(OCCO)c1`, the z-score in assay [1] was 0.597; in [2] it was -1.33 (inactive); in [3], 1.26 (inactive); in [5] it was 3.7 (inactive); in assay [6] it was -0.257 (inactive); in [7], -0.858 (inactive). Moreover, the z-score was -0.765 (inactive) in assay [8]; 0.343 in assay [9]; -0.848 in assay [12]; -4.4 (inactive) in [13]; -0.177 (inactive) in assay [14]; -0.261 (inactive) in assay [15]. Moreover, the composite z-score in assay [4] was -2.3 (inactive); in [10] it was 0.0192; in [11], 0.525 (inactive); in the assay with XIP peptide (Xip251-270) it was 0.421.
With `COCCCNC(=O)[C@]1(Cc2ccccc2CN=[N+]=[N-])N=C(c2ccc(OCCCO)cc2)O[C@@H]1c1ccccc1CN=[N+]=[N-]`, the z-score is -0.504 in assay [1]; 0.409 (inactive) in assay [2]; -2.2 (inactive) in assay [3]; 1.29 (inactive) in [5]; -0.605 (inactive) in assay [6]; 0.445 (inactive) in assay [7]. Moreover, the z-score was 0.0972 (inactive) in assay [8]; -2.03 in assay [9]; -2.48 in assay [12]; -2.43 (inactive) in assay [13]; -0.0731 (inactive) in [14]; -0.303 (inactive) in assay [15]. In addition, the composite z-score in [4] was 0.502 (inactive); in assay [10] it was 0.0427; in assay [11] it was 0.22 (inactive); with XIP peptide (Xip251-270) it was 0.744.
`CCCC=C(CCC)[C@@H](NS(=O)(=O)c1ccccc1)c1ccc(C(F)(F)F)cc1`: the z-score in assay [1] is -0.574; in assay [2], 0.892 (inactive); in assay [3], -2.56 (inactive); in assay [5], -0.415 (inactive); in assay [6], 1.07 (inactive); in assay [7], -0.28 (inactive). In addition, the z-score in assay [8] was -0.428 (inactive); in assay [9], -3.59; in assay [12], 0.118; in [13], -1.19 (inactive); in [14], -0.147 (inactive); in assay [15], -0.423 (inactive). Further, the composite z-score in assay [4] was -0.62 (inactive); in assay [10], 0.0039; in assay [11] it was -0.363 (inactive); in the assay with XIP peptide (Xip251-270), 0.528.
In the case of `COCCCNC(=O)[C@]1(Cc2ccccc2)N=C(c2ccc(OCCCO)cc2)O[C@@H]1c1ccccc1N=[N+]=[N-]`, the z-score in assay [1] is 0.0754; in [2] it was -1.75 (inactive); in assay [3], -2.61 (inactive); in assay [5] it was -0.674 (inactive); in assay [6] it was -0.355 (inactive); in assay [7], 1.27 (inactive). In addition, the z-score was 0.642 (inactive) in assay [8]; -2.73 in assay [9]; -2.7 in assay [12]; -4.42 (inactive) in assay [13]; -1.82 (inactive) in assay [14]; -6.65 (inactive) in assay [15]. The composite z-score in assay [4] was 0.828 (inactive); in assay [10] it was -0.02; in [11] it was 0.829 (inactive); in the assay with XIP peptide (Xip251-270), 0.576.
Take `CN(C)CCCCCCNC(=O)[C@@H]1C[C@@H]2C(=O)NCC(=O)N2[C@@H]1c1ccc(O)cc1`: the z-score was -1.01 in assay [1]; -1.06 (inactive) in [2]; -1.26 (inactive) in [3]; -0.13 (inactive) in assay [5]; -0.832 (inactive) in assay [6]; -0.208 (inactive) in assay [7]. The z-score in assay [8] was -0.823 (inactive); in assay [9], -1.35; in assay [12], -0.107; in assay [13] it was -1.63 (inactive); in [14], -0.425 (inactive); in [15], -0.297 (inactive). Moreover, the composite z-score was -0.493 (inactive) in assay [4], 0.249 in assay [10], 1.82 (inactive) in assay [11] and 0.935 with XIP peptide (Xip251-270).
